According to PubChem BioAssay (NCATS):
Results filed as inconclusive are left out. Activity calls are given as the source filed them. Calls come from the whole dose curve; as a rule, active = well fitted curve in the direction sought with a large enough effect; inconclusive = small, poorly fitted or top-dose-only effect, or another doubt; inactive = no such curve, though single readings can be large; an effect the other way counts as inactive or inconclusive.

Tests used:
[1] = qHTS of pediatric cancer cell lines to identify multiple opportunities for drug repurposing: Primary screen for BT-12 cells (AID 1347101); note: nearly all actives have a fitted effect of over 25% in size; note: potency is the fitted concentration of half-maximal effect
Procedure, shortened: (§1)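 Cells (500-1,000/well) rested 5 h, then received compounds for 48 h; metabolically active cells were measured by CellTiter-Glo luminescence. Final concentrations spanned up to 46 µM (MIPE, 11-point) or 0.59 nM-46 µM (NPC, 8-point) in primary screens, 11-point in follow-ups.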

[2] = qHTS of pediatric cancer cell lines to identify multiple opportunities for drug repurposing: Primary screen for Rh18 cells (AID 1347102); note: nearly all actives have a fitted effect of over 65% in size
Procedure, shortened: as §1

[3] = qHTS of pediatric cancer cell lines to identify multiple opportunities for drug repurposing: Primary screen for control Hh wild type fibroblast cells (AID 1347106); note: nearly all actives have a fitted effect of over 55% in size; note: potency is the fitted concentration of half-maximal effect
Procedure, shortened: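 Cells (500-1,000/well) in growth media were settled 5 h at 37 degrees C, then given compounds for 48 h. Viability was read as CellTiter-Glo luminescence. Primary runs used MIPE at 11 points (0.78 nM-46 µM) and NPC at 8 points (0.59 nM-46 µM); follow-ups used 11 points.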

[4] = qHTS of pediatric cancer cell lines to identify multiple opportunities for drug repurposing: Primary screen for Rh41 cells (AID 1347108); note: nearly all actives have a fitted effect of over 70% in size; note: potency is the fitted concentration of half-maximal effect
Procedure, shortened: (§2)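 Following a 5-hour attachment period, cells at 500-1,000/well received compounds and were cultured for 48 hours. CellTiter-Glo was added and luminescence read to estimate viable, metabolically active cells.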

[5] = qHTS of pediatric cancer cell lines to identify multiple opportunities for drug repurposing: Primary screen for LAN-5 cells (AID 1347100); note: potency is the fitted concentration of half-maximal effect
Procedure, shortened: as §1

[6] = qHTS of pediatric cancer cell lines to identify multiple opportunities for drug repurposing: Primary screen for OHS-50 cells (AID 1347103); note: nearly all actives have a fitted effect of over 40% in size; note: potency is the fitted concentration of half-maximal effect
Procedure, shortened: as §1

[7] = qHTS of pediatric cancer cell lines to identify multiple opportunities for drug repurposing: Primary screen for RD cells (AID 1347104); note: nearly all actives have a fitted effect of over 55% in size; note: potency is the fitted concentration of half-maximal effect
Procedure, shortened: as §2

[8] = qHTS of pediatric cancer cell lines to identify multiple opportunities for drug repurposing: Primary screen for MG 63 (6-TG R) cells (AID 1347105); note: nearly all actives have a fitted effect of over 50% in size; note: potency is the fitted concentration of half-maximal effect
Procedure, shortened: as §2

[9] = qHTS of pediatric cancer cell lines to identify multiple opportunities for drug repurposing: Primary screen for Rh30 cells (AID 1347107); note: series mostly up to about 46 µM; nearly all actives have a fitted effect of over 75% in size
Procedure, shortened: as §1

[10] = qHTS of pediatric cancer cell lines to identify multiple opportunities for drug repurposing: Confirmatory screen for NB1643 cells (AID 1347109); note: potency is the fitted concentration of half-maximal effect; nearly all actives have a fitted effect of over 45% in size
Procedure, shortened: as §1

Measured: Potency

CNC(=O)c1ccc(N2C(=S)N(c3ccc(C#N)c(C(F)(F)F)c3)C(=O)C23CCC3)cc1F
active: [3] 13.2 µM | [4] 11.8 µM
inactive: [1] | [2]

Cc1ccc(S(=O)(=O)N[C@@H](CCCCN)C(=O)CCl)cc1
not listed: [1] | [10]
inactive: all other assays above

c1ccc2c(c1)OCC(C1=NCCN1)O2 (stereo not drawn)
inactive: [9]
active: [5] 26.6 µM | [1] 19.5 µM | [7] 21.1 µM

CCOC(=O)C1(c2ccccc2)CCN(CCC(C#N)(c2ccccc2)c2ccccc2)CC1
active: [6] 12.3 µM
inactive: [3]

Clc1ccc(COC(Cn2ccnc2)c2ccc(Cl)cc2Cl)cc1 (stereo not drawn)
active: [1] 15.5 µM
inactive: [2] | [8] | [3] | [9]

CC[C@@H](CO)NC(=O)[C@@H]1C=C2c3cccc4c3c(cn4C)C[C@H]2N(C)C1
inactive: [2] | [6] | [7] | [3] | [9] | [4]

CO[C@]12CC[C@@]3(C[C@@H]1[C@](C)(O)C(C)(C)C)[C@@H]1Cc4ccc(O)c5c4[C@@]3(CCN1CC1CC1)[C@H]2O5
active: [6] 25 µM | [8] 30.3 µM

O=c1[nH]c2ccccc2n1C1CCN(CCCC(c2ccc(F)cc2)c2ccc(F)cc2)CC1
inactive: [3] | [9]
active: [1] 15.5 µM | [6] 17.4 µM

O=c1[nH]c2ccccc2n1CCCN1CCC(n2c(=O)[nH]c3cc(Cl)ccc32)CC1
active: [10] 7.37 µM
not listed: [1]
inactive: all other assays above

CNC(=O)N1N=C(c2ccc(N)cc2)c2cc3c(cc2CC1C)OCO3 (stereo not drawn)
active: [5] 5.9 µM | [6] 3.85 µM
inactive: [3] | [9]

COc1ccc(Cc2nccc3cc(OC)c(OC)cc23)cc1OC
inactive: [2] | [3] | [9]

Oc1ccc(Cl)cc1Cc1ccccc1
active: [6] 25.6 µM
inactive: [1] | [2] | [3] | [9] | [4]

C[C@]12C/C(=C/O)C(=O)C[C@@H]1CC[C@@H]1[C@@H]2CC[C@@]2(C)[C@H]1CC[C@]2(C)O
inactive: [2] | [7] | [8] | [3] | [9] | [4]
